# Counter-ions that a name gives are not always drawn. ± gives the standard deviation of the averaged measurements.
# What was measured:
# [1] = tested on: Saccharomyces cerevisiae BY4741 SeMeCo community; experiment: mean cell size (pixel area) (pixels); higher = larger cells; details: 10 µM; 24 h; SM minimal medium
# How it was run: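 The test system was a fluorescent Saccharomyces cerevisiae BY4741 community with four plasmids, each restoring one auxotrophy and carrying a fluorescent marker. Cells were grown for 24 h in SM medium with drug at a final 10 µM in 384-well plates, then fixed with paraformaldehyde and imaged by automated confocal microscopy for Harmony analysis of mean cell pixel area per well. Values represent the average of 3 replicates. Same SeMeCo high-content imaging drug screen: Selleck FDA-approved drugs at 10 µM, 24 h in SM medium, 384-well plates, 3 replicates.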
# [2] = tested on: Saccharomyces cerevisiae BY4741 SeMeCo community; experiment: z-score of prototroph abundance vs DMSO median; higher = larger share of this subpopulation than in DMSO controls; details: 10 µM; 24 h; SM minimal medium; subpopulation (auxotrophy): Prototroph
# How it was run: (§1)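 Scoring was based on each subpopulation's abundance, expressed as a z-score against the vehicle-well median. A Saccharomyces cerevisiae BY4741 community with four plasmids, each restoring one auxotrophy and encoding a distinct fluorescent protein, was pre-grown overnight to OD600 1.0, diluted to 0.3, and added at 70 µl to 384-well plates acoustically predosed with library drugs (10 µM final). It then grew 24 h in minimal SM medium before paraformaldehyde fixation and automated confocal microscopy, with single-auxotroph fluorescent strains setting thresholds and autofluorescence correction.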
# [3] = tested on: Saccharomyces cerevisiae BY4741 SeMeCo community; experiment: z-score of subpopulation abundance vs DMSO median, subpopulation auxotrophic for M; higher = larger share of this subpopulation than in DMSO controls; details: 10 µM; 24 h; SM minimal medium; subpopulation (auxotrophy): M
# How it was run: as §1
# [4] = tested on: Saccharomyces cerevisiae BY4741 SeMeCo community; experiment: z-score of subpopulation abundance vs DMSO median, subpopulation auxotrophic for L; higher = larger share of this subpopulation than in DMSO controls; details: 10 µM; 24 h; SM minimal medium; subpopulation (auxotrophy): L
# How it was run: as §1
# [5] = tested on: Saccharomyces cerevisiae BY4741 SeMeCo community; experiment: z-score of subpopulation abundance vs DMSO median, subpopulation auxotrophic for H; higher = larger share of this subpopulation than in DMSO controls; details: 10 µM; 24 h; SM minimal medium; subpopulation (auxotrophy): H
# How it was run: as §1
# [6] = tested on: Saccharomyces cerevisiae BY4741 SeMeCo community; experiment: z-score of subpopulation abundance vs DMSO median, subpopulation auxotrophic for LU; higher = larger share of this subpopulation than in DMSO controls; details: 10 µM; 24 h; SM minimal medium; subpopulation (auxotrophy): LU
# How it was run: as §1
# [7] = tested on: Saccharomyces cerevisiae BY4741 SeMeCo community; experiment: z-score of subpopulation abundance vs DMSO median, subpopulation auxotrophic for LM; higher = larger share of this subpopulation than in DMSO controls; details: 10 µM; 24 h; SM minimal medium; subpopulation (auxotrophy): LM
# How it was run: as §1
# [8] = tested on: Saccharomyces cerevisiae BY4741 SeMeCo community; experiment: z-score of subpopulation abundance vs DMSO median, subpopulation auxotrophic for HM; higher = larger share of this subpopulation than in DMSO controls; details: 10 µM; 24 h; SM minimal medium; subpopulation (auxotrophy): HM
# How it was run: as §1
# [9] = tested on: Saccharomyces cerevisiae BY4741 SeMeCo community; experiment: z-score of subpopulation abundance vs DMSO median, subpopulation auxotrophic for UM; higher = larger share of this subpopulation than in DMSO controls; details: 10 µM; 24 h; SM minimal medium; subpopulation (auxotrophy): UM
# How it was run: as §1
# [10] = tested on: Saccharomyces cerevisiae BY4741 SeMeCo community; experiment: z-score of subpopulation abundance vs DMSO median, subpopulation auxotrophic for HL; higher = larger share of this subpopulation than in DMSO controls; details: 10 µM; 24 h; SM minimal medium; subpopulation (auxotrophy): HL
# How it was run: as §1
# [11] = tested on: Saccharomyces cerevisiae BY4741 SeMeCo community; experiment: z-score of subpopulation abundance vs DMSO median, subpopulation auxotrophic for HLM; higher = larger share of this subpopulation than in DMSO controls; details: 10 µM; 24 h; SM minimal medium; subpopulation (auxotrophy): HLM
# How it was run: as §1
# [12] = tested on: Saccharomyces cerevisiae BY4741 SeMeCo community; experiment: z-score of subpopulation abundance vs DMSO median, subpopulation auxotrophic for HUM; higher = larger share of this subpopulation than in DMSO controls; details: 10 µM; 24 h; SM minimal medium; subpopulation (auxotrophy): HUM
# How it was run: as §1
# [13] = tested on: Saccharomyces cerevisiae BY4741 SeMeCo community; experiment: z-score of subpopulation abundance vs DMSO median, subpopulation auxotrophic for LUM; higher = larger share of this subpopulation than in DMSO controls; details: 10 µM; 24 h; SM minimal medium; subpopulation (auxotrophy): LUM
# How it was run: as §1
# [14] = tested on: Saccharomyces cerevisiae BY4741 SeMeCo community; experiment: z-score of subpopulation abundance vs DMSO median, subpopulation auxotrophic for HLUM; higher = larger share of this subpopulation than in DMSO controls; details: 10 µM; 24 h; SM minimal medium; subpopulation (auxotrophy): HLUM
# How it was run: as §1
# [15] = tested on: Saccharomyces cerevisiae BY4741 SeMeCo community; experiment: z-score of subpopulation abundance vs DMSO median, subpopulation auxotrophic for U; higher = larger share of this subpopulation than in DMSO controls; details: 10 µM; 24 h; SM minimal medium; subpopulation (auxotrophy): U
# How it was run: as §1
# [16] = tested on: Saccharomyces cerevisiae BY4741 SeMeCo community; experiment: z-score of subpopulation abundance vs DMSO median, subpopulation auxotrophic for HU; higher = larger share of this subpopulation than in DMSO controls; details: 10 µM; 24 h; SM minimal medium; subpopulation (auxotrophy): HU
# How it was run: as §1
# [17] = tested on: Saccharomyces cerevisiae BY4741 SeMeCo community; experiment: z-score of subpopulation abundance vs DMSO median, subpopulation auxotrophic for HLU; higher = larger share of this subpopulation than in DMSO controls; details: 10 µM; 24 h; SM minimal medium; subpopulation (auxotrophy): HLU
# How it was run: as §1
SMILES,mean cell size [1],z-score of prototroph abundance [2],z-score of subpopulation abundance [3],z-score of subpopulation abundance [4],z-score of subpopulation abundance [5],z-score of subpopulation abundance [6],z-score of subpopulation abundance [7],z-score of subpopulation abundance [8],z-score of subpopulation abundance [9],z-score of subpopulation abundance [10],z-score of subpopulation abundance [11],z-score of subpopulation abundance [12],z-score of subpopulation abundance [13],z-score of subpopulation abundance [14],z-score of subpopulation abundance [15],z-score of subpopulation abundance [16],z-score of subpopulation abundance [17]
COCCOC(=O)C1=C(C)NC(C)=C(C(=O)OC/C=C/c2ccccc2)C1c1cccc([N+](=O)[O-])c1 (configuration not stated) [Cilnidipine],12.3 ± 0.24,-0.13,-1.14,0.77,1.28,0.17,0.12,0.7,-0.33,0.94,-0.44,0.37,-0.1,-0.48,–,–,–
C#C[C@]1(O)CC[C@H]2[C@@H]3CCC4=Cc5oncc5C[C@]4(C)[C@H]3CC[C@@]21C [Danazol],12.2 ± 0.23,–,-0.89,-0.15,-0.48,0.13,0.04,-0.49,0.52,-0.13,-0.39,0.74,0.22,-0.4,0.53,0.32,–
CCCCOc1ccc(CC(=O)NO)cc1 [Bufexamac],12.53 ± 0.12,1.23,–,-1.49,-0.53,–,-1.36,-0.9,-0.32,-0.85,-1.19,–,-0.9,-1.25,–,0.4,-0.71
O=C(c1ccc(OCCN2CCCCC2)cc1)c1c(-c2ccc(O)cc2)sc2cc(O)ccc12 [Raloxifene HCl],12.2 ± 0.27,0.44,–,1.28,–,–,–,0.58,-0.85,0.66,-0.47,0.06,–,-0.56,-1.87,–,-0.29
CN1C(C(=O)Nc2ccccn2)=C(O)c2ccccc2S1(=O)=O [Piroxicam],12.79 ± 0.11,1.29,-0.1,-0.78,-0.62,-0.71,-1.45,-0.94,-0.3,-0.37,-0.68,-0.89,-1.33,-0.92,-0.17,-0.6,–
CC1(C)S[C@@H]2[C@H](NC(=O)[C@H](NC(=O)N3CCNC3=O)c3ccccc3)C(=O)N2[C@H]1C(=O)O [Azlocillin sodium salt],12.4 ± 0.27,0.68,-0.54,1.83,-0.59,-0.34,1.34,-0.15,–,0.33,-0.3,-1.31,0.86,0.63,-1.51,-1.18,–
CC[C@H]1OC(=O)[C@H](C)[C@@H](O[C@H]2C[C@@](C)(OC)[C@@H](O)[C@H](C)O2)[C@H](C)[C@@H](O[C@@H]2O[C@H](C)C[C@H](N(C)C)[C@H]2O)[C@](C)(O)C[C@@H](C)C(=O)[C@H](C)[C@H]2OC(=O)O[C@@]21C [Erythromycin Cyclocarbonate],12.19 ± 0.065,-1.17,-0.28,1.01,2.08,0.04,0.55,0.9,0.58,–,0.52,0.96,0.8,0.39,0.09,0.76,–
CCCOc1ccc2c(c1)CC[C@@H]1[C@@H]2CC[C@]2(C)[C@@H](OC)CC[C@@H]12 [Promestriene],12.5 ± 0.26,-1.13,1.08,0.77,0.19,0.62,0.33,0.25,1.71,0.84,0.48,1.7,–,0.24,0.31,0.21,–
O=C(O)CCc1nc(-c2ccccc2)c(-c2ccccc2)o1 [Oxaprozin],13 ± 0.46,–,-1.37,-0.53,-0.36,-2.1,-1,-0.83,-3.67,-0.56,-0.64,-1.67,-1.68,-0.44,–,-1.46,–
CNCC[C@@H](Oc1ccccc1C)c1ccccc1 [Atomoxetine HCl],12.4 ± 0.22,–,0.21,0.96,-0.84,0,0.36,-0.84,-0.26,-0.43,-0.77,-1.01,0.05,1.1,0.03,-0.99,–
C=CC[C@@H]1/C=C(\C)C[C@H](C)C[C@H](OC)[C@H]2O[C@@](O)(C(=O)C(=O)N3CCCC[C@H]3C(=O)O[C@H](/C(C)=C/[C@@H]3CC[C@@H](O)[C@H](OC)C3)[C@H](C)[C@@H](O)CC1=O)[C@H](C)C[C@@H]2OC [Tacrolimus (FK506)],12.02 ± 0.1,-1.63,2.07,0.71,1.87,-1.01,0.93,1.61,1.02,1.89,1.8,1.84,1.93,2.77,-0.41,1.08,–
C[C@H]1NCc2cc(-c3ccc4c(=O)c(C(=O)O)cn(C5CC5)c4c3OC(F)F)ccc21 [Garenoxacin],12.34 ± 0.078,-0.68,0.86,-0.44,-0.22,-0.05,0.15,0.28,-0.07,0.46,0.1,0.84,0.75,-0.08,0.6,0.7,–
CN(C/C=C/C#CC(C)(C)C)Cc1cccc2ccccc12 [Terbinafine HCl],12.27 ± 0.088,-0.62,1.09,-0.84,–,0.54,-0.74,-0.78,1.94,-0.47,-0.22,1.65,–,1,1.03,0.89,–
NC(=N\CCCCCC/N=C(N)/N=C(\N)Nc1ccc(Cl)cc1)/N=C(\N)Nc1ccc(Cl)cc1 [Chlorhexidine diacetate],–,1.46,–,-0.29,0.93,–,-0.7,-1.35,-1.2,1.03,1.2,-0.61,–,2.97,-0.99,-0.08,1.21
